IL-1B inflam inh: inflammasome signaling inhibition, IL-1 beta readout | THP-1 LPS/ATP IL-1B secretion, AlphaLISA, 16 h; hits give low values | activity change, % at 57.5 µM | actives 4.7% (n = 360,000) | AID 743279; in the data active = activity change below about -50%; inconclusive = mostly about -30% to -49%
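THP-1 cells pretreated 1 hr with compounds (up to 57.5 uM final), then stimulated with LPS (250 ng/mL final) plus ATP (1.25 mM final); secreted IL-1B measured by AlphaLISA after 16 hr, decreased signal indicating inhibition.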
HepG2 tox: kills HepG2 cells in TGF-b inhibitor counter-screen; AID 588856; actives 0.76% (n = 410,000); HepG2 CAGA-GFP viability, ATP luminescence, 18 h; Potency, µM (top dose mostly 46.1 µM), usual class: cytotoxic
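CellTiter-Glo luminescence gave cytotoxicity after 18 hours at 37 degrees C. The cells were HepG2 CAGA-GFP in 1% FBS DMEM, stimulated with 500 pg/mL TGF-beta after compound addition. %Activity was normalised to no-cell wells (complete cell-killing) and DMSO (no toxicity), and curves were fitted and classified.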
TDP1 cell noCPT: qHTS for Inhibitors of human tyrosyl-DNA phosphodiesterase 1 (TDP1): qHTS in cells in absence of CPT; DT40 Tdp1-/- hTDP1 cells, no CPT, ATP luminescence, 48 h; actives 15% (n = 420,000); Potency, µM (doses to about 46.2 µM), actives largely listed as inhibitors; also: nearly all actives have a fitted effect of over 55% in size
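Growth of hTDP1-complemented DT40 Tdp1-knockout cells is measured by ATP luminescence after at least 48 hr compound exposure at 37 °C, with DMSO substituting for the 20 nM CPT used in the parallel screen.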
DT40 TDP1 CPT: DT40-hTDP1 cell growth loss with CPT; chicken DT40 Tdp1-/-;hTDP1 cells + 20 nM CPT, ATP luminescence, 48 h; AID 686979; Potency, µM (highest dose often 46.2 µM), actives largely listed as inhibitors; actives 12% (n = 420,000); also: nearly all actives have a fitted effect of over 55% in size
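Cell growth measured by CellTiter-Glo luminescence after a minimum 48 h, 37 C compound exposure with 20 nM CPT in Tdp1-knockout DT40 cells stably expressing hTDP1, seeded 400/well; qHTS titration format.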
TGFb inhibitor: TGF-b pathway inhibition; HepG2 CAGA-GFP TGF-b/SMAD3 reporter, GFP fluorescence, 18 h; TGF-beta stimulated, 500 pg/mL final; Potency, µM (top dose mostly 46.1 µM), actives largely listed as inhibitors; actives 1.2% (n = 410,000); AID 588855; also: nearly all actives have a fitted effect of over 65% in size
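HEPG2 CAGA-GFP, 1000 cells/well; 2 h settle, 37 C; cpd via pin tool; TGF-b 500 pg/mL final; 18 h, 37 C; GFP imaging ex488/em500-530; %Activity normalised to -TGF-b and +DMSO controls; CRC fit, curve class.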
TDP1 block: inhibitors of human tyrosyl-DNA phosphodiesterase TDP1; Q9NUW8; recombinant TDP1, AlphaScreen DNA substrate cleavage; Potency, µM (highest dose often 130 µM), hits mostly inhibitors; actives 0.28% (n = 350,000); AID 485290; also: nearly all actives have a fitted effect of over 40% in size
Target sequence (Q9NUW8 whole entry, looked up): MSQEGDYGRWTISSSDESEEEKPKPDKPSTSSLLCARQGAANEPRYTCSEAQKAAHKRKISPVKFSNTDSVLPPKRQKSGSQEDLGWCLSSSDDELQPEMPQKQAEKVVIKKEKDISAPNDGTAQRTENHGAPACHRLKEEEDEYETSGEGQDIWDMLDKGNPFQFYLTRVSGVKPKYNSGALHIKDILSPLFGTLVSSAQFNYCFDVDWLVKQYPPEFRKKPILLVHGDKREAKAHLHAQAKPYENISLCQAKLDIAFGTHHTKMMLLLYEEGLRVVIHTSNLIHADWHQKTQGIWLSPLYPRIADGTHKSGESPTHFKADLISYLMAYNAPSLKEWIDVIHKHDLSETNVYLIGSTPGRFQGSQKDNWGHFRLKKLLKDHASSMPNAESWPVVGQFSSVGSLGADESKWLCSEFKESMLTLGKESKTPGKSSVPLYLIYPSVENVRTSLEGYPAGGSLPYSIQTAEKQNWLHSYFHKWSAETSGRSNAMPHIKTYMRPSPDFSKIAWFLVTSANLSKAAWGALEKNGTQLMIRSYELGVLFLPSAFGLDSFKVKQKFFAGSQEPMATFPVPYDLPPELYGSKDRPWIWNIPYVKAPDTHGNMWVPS
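Here, a 5' biotin and 3' phosphotyrosine-FITC DNA oligonucleotide reports Tdp1 activity: intact substrate bridges AlphaScreen beads, while cleavage leaves a 3' phosphate and drops signal. All incubations at room temperature.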
Each line names hits and unclear results; the compound was inactive in the other large screens. A selection: hits, their analogues and other compounds. The true share with any hit is near 18%. Unless noted, calls follow the shape of the dose curve; as a rule, active = well fitted curve in the direction sought with a large enough effect; inconclusive = small, poorly fitted or top-dose-only effect, or another doubt; inactive = no such curve, though single readings can be large; an effect the other way counts as inactive or inconclusive.

CC(=O)c1cccc(NC(=O)c2ccccc2N(Cc2ccccc2)S(C)(=O)=O)c1	none
C/C=C/c1ccc(OCC(=O)N2CCc3cc(OC)c(OC)cc3C2)c(OC)c1	IL-1B inflam inh inconclusive, TDP1 cell noCPT 23µM, DT40 TDP1 CPT inconclusive
C[C@H](NC(=O)[C@@H](N)Cc1ccc(O)cc1)C(=O)NCC(=O)N[C@H]1CSSC[C@@H](C(=O)O)NC(=O)[C@H](CO)NC(=O)[C@H]([C@@H](C)O)NC(=O)[C@H](Cc2ccccc2)NC(=O)[C@H]([C@@H](C)O)NC(=O)[C@H](CCCCN)NC(=O)[C@H](Cc2c[nH]c3ccccc23)NC(=O)[C@H](Cc2ccccc2)NC(=O)[C@H](Cc2ccccc2)NC(=O)[C@H](CC(N)=O)NC(=O)[C@H](CCCCN)NC1=O	none (no result: IL-1B inflam inh, HepG2 tox, TDP1 cell noCPT, DT40 TDP1 CPT, TGFb inhibitor)
CCOC(=O)N1CCN(C(=O)c2ccc3nc(N4CCC(C)CC4)sc3c2)CC1	IL-1B inflam inh inconclusive, TDP1 cell noCPT inconclusive, DT40 TDP1 CPT inconclusive
CC12CCC(=O)N1C(C(=O)Nc1ccccc1N1CCOCC1)CS2 (configuration not stated)	none
COc1ccc(/C=C/C(=O)c2ccc(Cl)cc2)c(OC)c1	TDP1 cell noCPT 18µM, TGFb inhibitor inconclusive
CC1CC2C3CC(F)C4=CC(=O)C=C[C@@]4(C)[C@@]3(F)C(O)C[C@]2(C)[C@]1(O)C(=O)COC(=O)C(C)(C)C (some centres not stated)	TDP1 cell noCPT inconclusive (no result: IL-1B inflam inh, HepG2 tox, TGFb inhibitor)
CCOC(=O)C1(CCOc2ccccc2)CCN(Cc2cccc(-n3cccn3)c2)CC1	TDP1 cell noCPT 16µM, DT40 TDP1 CPT 16µM, TGFb inhibitor inconclusive
COc1ccc(OC)c(/C=C2\SC(N3CCCCC3)=NC2=O)c1	IL-1B inflam inh inconclusive, TDP1 cell noCPT 5.8µM, DT40 TDP1 CPT 7.3µM (no result: TDP1 block)
O=C1C(=O)N(CCCc2ccccc2)c2ccccc21	TDP1 cell noCPT 1.6µM, DT40 TDP1 CPT 2.1µM, TGFb inhibitor inconclusive (no result: TDP1 block)
OC[C@@H](O)C(O)[C@H](O)[C@H](O)CO (some centres not stated)	none (no result: IL-1B inflam inh, HepG2 tox, TDP1 cell noCPT, DT40 TDP1 CPT, TGFb inhibitor)
Cc1nc(-c2ccc(S(=O)(=O)Nc3ccc(C)c(C)c3)s2)cs1	none (no result: IL-1B inflam inh, HepG2 tox, TDP1 cell noCPT, DT40 TDP1 CPT, TGFb inhibitor)
COc1ccc(N2CCN(C(=O)C3CCCN(S(=O)(=O)c4ccc(F)cc4)C3)CC2)cc1 (configuration not stated)	TDP1 cell noCPT 8.2µM, DT40 TDP1 CPT 10µM
Cc1[nH]c2ccccc2c1C1(O)C(=O)N(Cc2ccccc2Cl)c2ccccc21 (configuration not stated)	TDP1 cell noCPT 5.17µM, DT40 TDP1 CPT 5.8µM, TGFb inhibitor inconclusive (no result: IL-1B inflam inh)
Cc1ccc(/C=C/C(=O)c2ccccc(=O)c2O)c(C)c1	IL-1B inflam inh -104, TDP1 cell noCPT 21µM, DT40 TDP1 CPT 15µM, TGFb inhibitor 13µM
Cc1cccc(N2CCN(C(=O)c3ccccc3OCc3c(C)noc3C)CC2)c1C	IL-1B inflam inh inconclusive, TDP1 cell noCPT 16µM, DT40 TDP1 CPT 18µM
CC(=O)C(Cc1ccccc1)NC(=O)COC(=O)c1cc(S(=O)(=O)N2CCOCC2)ccc1F (configuration not stated)	none (no result: TDP1 block)
COc1ccc(-n2c(SCC(=O)Nc3ccc(NC(C)=O)cc3)nc3ccccc3c2=O)cc1	DT40 TDP1 CPT 13µM (no result: TDP1 block)
COc1ccc(CNC(=O)COC(=O)CN2C(=O)C3CC=CCC3C2=O)cc1 (configuration not stated)	none
O=C(CN1CCN(c2ncccn2)CC1)NCc1ccccc1	none
COc1cc(C(=O)Nc2sc3c(c2C#N)CCN(C(C)=O)C3)cc(OC)c1OC	TDP1 cell noCPT inconclusive, DT40 TDP1 CPT inconclusive
Cc1cc(C)c2c(C)ccnc2c1	none (no result: IL-1B inflam inh, TDP1 block)
O=C(NCc1ccccc1Cl)C1CCC(CNc2nc(=S)[nH]c3ccccc23)CC1 (configuration not stated)	TDP1 cell noCPT 26µM, DT40 TDP1 CPT inconclusive
C#CCOC(=O)c1cc(Cl)c(=O)n(Cc2ccc(Cl)cc2Cl)c1	none (no result: TDP1 block)
Cc1c(C(=O)Nc2ccc(Cc3ccncc3)cc2)cccc1[N+](=O)[O-]	IL-1B inflam inh -50, TDP1 cell noCPT inconclusive, DT40 TDP1 CPT inconclusive, TGFb inhibitor inconclusive
O=C(NCCc1ccccc1)c1ccc2nc(N3CCOCC3)sc2c1	TDP1 cell noCPT inconclusive (no result: TDP1 block)
CC(C)[C@H](CO)N(Cc1cccc(F)c1)c1nc(Nc2cccc(Cl)c2)c2ncn(C(C)C)c2n1	TDP1 cell noCPT inconclusive, DT40 TDP1 CPT inconclusive, TGFb inhibitor inconclusive

Source: PubChem BioAssay
